Results filed as inconclusive are left out. Where a call stands in place of a potency, no number is given. A number with no mark means an inactive call. The source made the active and inactive calls. Calls follow the shape of the dose curve; as a rule, active = well fitted inhibition curve with a large enough effect; inconclusive = small, poorly fitted or top-dose-only effect; inactive = no such curve, though single readings can be large or run the other way.
These compounds were tested against Retinaldehyde dehydrogenase 3 (Homo sapiens) (UniProt P47895) (assay: qHTS for Inhibitors of the Aldehyde Dehydrogenase Family (ALDH1A3) Primary screen (AID 2061315)). Details: ALDH inhibition qHTS; series mostly up to 56 µM.

Structure (SMILES)	Potency	activity change, negative = inhibition
CC1(C)CC[C@]2(C(=O)O)CC[C@]3(C)C(=CCC4[C@@]5(C)CC[C@H](O[C@@H]6O[C@H](C(=O)O)[C@@H](O)[C@H](O)[C@H]6O)C(C)(C)C5CC[C@]43C)C2C1 (some centres not stated)	inactive	–
CC1(C)CC2C(O)c3cocc3CC(C)(O)C2C1 (configuration not stated)	inactive	–
CC(=O)O[C@H]1[C@H](O[C@H]2[C@@H]3C=CO[C@@H](O[C@@H]4O[C@H](CO)[C@@H](O)[C@H](O)[C@H]4O)[C@@H]3[C@@]3(CO)O[C@@H]23)O[C@@H](C)[C@H](OC(=O)/C=C/c2ccccc2)[C@H]1OC(=O)/C=C/c1ccccc1	inactive	–
CCC/C=C1\OC(=O)C2=C1CCC(O)C2O (configuration not stated)	inactive	–
CC1CCC2(C(=O)O)CCC3(C)C(=CCC4C5(C)CCC(OC(=O)/C=C/c6ccccc6)C(C)(C)C5CCC43C)C2C1C (configuration not stated)	inactive	–
C=C1CC[C@@]2(OC1)O[C@H]1CC3[C@@H]4CC=C5C[C@@H](O)C[C@@H](O[C@@H]6OC[C@H](O)[C@H](O)[C@H]6O[C@@H]6O[C@@H](C)[C@H](O)[C@@H](O)[C@H]6O)[C@]5(C)C4CC[C@]3(C)[C@H]1[C@@H]2C (some centres not stated)	inactive	–
COC(=O)CC(O)CC(O)/C=C/c1c(C)ccc2c1C(OC(C)=O)CC(C)C2 (configuration not stated)	inactive	–
CCC(CC)n1ccc2c(C(=O)NCc3c(C)cc(C)[nH]c3=O)cc(C#N)cc21	inactive	–
CC(=O)OC1C(c2ccccc2)CCC(c2ccccc2)C1OC(C)=O (configuration not stated)	inactive	–
CC(C)=CCC[C@](C)(O[C@@H]1O[C@H](CO)[C@@H](O)[C@H](O)[C@H]1O)[C@H]1CC[C@]2(C)[C@@H]1[C@H](O)CC1[C@@]3(C)CC[C@H](O)C(C)(C)C3[C@@H](O[C@@H]3O[C@H](CO)[C@@H](O)[C@H](O)[C@H]3O)C[C@]12C (some centres not stated)	inactive	–
CC(=O)O[C@@H]1C[C@@]23C[C@@]24CC[C@H](OC2OC[C@@H](O)[C@H](O)[C@H]2O)C(C)(C)[C@@H]4CC[C@H]3[C@]2(C)CC3OC4(C[C@@H](C)C3[C@@]12C)OCC1(C)OC14 (some centres not stated)	inactive	–
COc1ccc(/C=C/C(=O)O[C@H]2[C@@H]3C=CO[C@@H](O[C@@H]4O[C@H](CO)[C@@H](O)[C@H](O)[C@H]4O)[C@@H]3[C@@]3(CO)O[C@@H]23)cc1O	inactive	–
[N-]=[N+]=N[C@]1(CO)O[C@@H](n2ccc(=O)[nH]c2=O)[C@@H](O)[C@@H]1O	inactive	–
CC(C)[C@H]1CCC(CO)=C[C@@H]1/C=C(\CO)C(=O)O	inactive	–
CCn1cc(NC(=S)Nc2cc(Cl)ccc2OC)c(C(N)=O)n1	inactive	–
COCCOCCOc1ccc(C2=N[C@@](C)(C(=O)O)CS2)c(O)c1	inactive	–
CC(=O)OC(C)C(C)(O)C(=O)O[C@@H]1CC[C@]2(C)CC(=O)C(=C(C)C)C[C@H]2[C@]1(C)OC(C)=O (some centres not stated)	inactive	–
OCc1ccc(O[C@@H]2O[C@H](CO)[C@@H](O)[C@H](O)[C@H]2O)cc1	inactive	–
CC1OC(O[C@H]2CC[C@@]3(C)C(CC[C@]4(C)C3CC=C3C5CC(C)(C)CC[C@]5(C(=O)OC5OC(CO)C(OC6OC(COC7OCC(O)C(O)C7O)C(O)C(O)C6O)C(O)C5O)CC[C@]34C)C2(C)C)C(O)C(O)C1OC1OCC(OC2OCC(O)C(O)C2O)C(O)C1O (some centres not stated)	–	10.3% [at 11.2 µM]
CC1(C)C2CC[C@]3(C)C(C(=O)C=C4[C@H]5C[C@@](C)(C(=O)O)CC[C@]5(C)CC[C@]43C)[C@@]2(C)CC[C@@H]1O (some centres not stated)	inactive	–
CC1=CC(=O)CC(C)(C)[C@@]1(O)/C=C/C(C)O[C@@H]1O[C@H](CO)[C@@H](O)[C@H](O)[C@H]1O (some centres not stated)	inactive	–
COc1ccc(-n2[nH]c3c(cnc4ccccc43)c2=O)cc1	inactive	–
c1nc(NC2CCCCCC2)c2cc(CNC[C@H]3CCCO3)sc2n1	inactive	–
C/C=C(\C)C(=O)OCC1OC(OC2OC(COC(=O)/C(C)=C/C)C(OC3OC(CO)C(OC(=O)/C(C)=C/C)C(OC(=O)/C(C)=C/C)C3O)C(O)C2O)C(O)C(O)C1OC1OC(CO)C(OC(=O)/C(C)=C/C)C(OC(=O)/C(C)=C/C)C1O (configuration not stated)	inactive	–
C[C@H](NC(c1cccc(C[P+](=O)O)c1)[C@H](C)O)c1ccc(Cl)c(Cl)c1 (some centres not stated)	inactive	–
CC12CCC(OC3OC(CO)C(O)C(OC4OC(CO)C(O)C(O)C4O)C3O)CC1CCC1C2CCC2(C)/C(=C3/COC(=O)C3)CCC12O (configuration not stated)	inactive	–
C=C1C(=O)OC2CC(C)C(CCC(C)=O)=CCC12 (configuration not stated)	inactive	–

Reference: PubChem BioAssay (NCATS)
